Pf growth 48h: Primary qHTS for delayed death inhibitors of the malarial parasite plastid, 48 hour incubation | P. falciparum luciferase growth in erythrocytes, 48 h | Potency, µM (series often up to 28.7 µM), for inactives: at the highest dose activity change, negative = inhibition, actives largely listed as inhibitors | hit rate 5.9% among 310,000 | AID 504832, 2011; further: potency means the concentration at half of the fitted maximal effect
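Luciferase-expressing P. falciparum in infected erythrocytes (2% hematocrit, 0.1% parasitemia final) in RPMI 1640/0.5% Albumax were exposed to compound for 48 hours at 37 C, 5% CO2; growth read as luminescence.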
HCMV antiviral: qHTS Assay for inhibitors of the human cytomegalovirus (HCMV); HFF cells, HCMV-luciferase reporter, 72 h; hits give low values; activity change, negative = inhibition, % at 57.5 µM; AID 1259415, 2018; hit rate 4.5% among 410,000; in the data active means activity change below about -60%; inconclusive means no clear call, values can overlap the other calls; inactive means above about -39%
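After 16 h attachment at 37C, HFF cells received test compound and HCMV-luciferase (1 PFU/cell); reporter luminescence read 72 h later, data normalized against buffer-only and known inhibitor Salinomycin.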
Marburg entry inh: qHTS for inhibitors of binding or entry into cells for Marburg Virus | Marburg virus pseudotyped entry inhibition, cell reporter | Potency, µM (series often up to 37.8 µM), for the others: top-dose activity change, negative = inhibition, actives largely listed as inhibitors | hit rate 1.8% among 300,000; calls by dose curve; tested in HEK293 cells; further: potency means the concentration at half of the fitted maximal effect
Pf growth 96h: Primary qHTS for delayed death inhibitors of the malarial parasite plastid, 96 hour incubation; Potency, µM (titrated, usually from 28.7 µM), for inactives: at the highest dose activity change, negative = inhibition, actives largely listed as inhibitors; hit rate 6.9% among 320,000; AID 504834, 2011; P. falciparum luciferase reporter growth, 96 h; further: potency means the concentration at half of the fitted maximal effect
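P. falciparum expressing integrated firefly luciferase, in erythrocytes at 2% hematocrit, 0.05% parasitemia, incubated with compounds 96 h at 37 C, 5% CO2. Growth inhibition read as loss of luminescence; two-generation exposure targets delayed-death apicoplast inhibitors.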
Lassa entry inh: qHTS for Inhibitors of binding or entry into cells for Lassa Virus. Lassa virus pseudotype entry inhibition, cell reporter. Potency, µM (highest dose often 37.9 µM), for inactives: at the top dose activity change, negative = inhibition, most hits filed as inhibitors. hit rate 1.2% among 300,000. AID 540256, 2011; calls by dose curve; tested in HEK293 cells; further: potency means the concentration at half of the fitted maximal effect; nearly all actives have a fitted effect of over 50% in size
HCV inhibitor: qHTS Assay for Inhibitors of Hepatitis C Virus (HCV); hit rate 3.4% among 340,000; Huh7.5.1 HCVcc-Cre infection, luciferase reporter, 44 h; Potency, µM (highest dose often 41.8 µM), inactives show at the top dose activity change, negative = inhibition, usual class: inhibitors; AID 651820, 2012; further: potency means the concentration at half of the fitted maximal effect
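Reporter virus HCVcc-Cre (~0.5 moi) infects cells exposed to compound; seeding density 1,000 cells/well with 4 h settling beforehand. Luminescence, 15 sec read, taken 44 h post-infection following a 15 min RT substrate incubation.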
Numbers without * were called inactive; ? = inconclusive; . = no result given; [ ] = remark or other dose. Only some compounds are listed: those with a hit (about 14% of all), similar ones and a draw of the others. Unless noted, the call rests on the fitted dose curve; in most records, active means well fitted inhibition curve with a large enough effect; inconclusive means small, poorly fitted or top-dose-only effect, or another doubt; inactive means no such curve, though single readings can be large or run the other way. On the % scale 0 is the no-effect control and ±100 the full control effect.

SMILES	Pf growth 48h	HCMV antiviral	Marburg entry inh	Pf growth 96h	Lassa entry inh	HCV inhibitor
O=C(COc1ccc(F)c(Cl)c1)NC(=O)NC1CCCC1	.	-8	.	.	.	.
Cc1ccc(/C=N/n2c(C)nc3ccccc3c2=O)o1	0%	15	.	38%	.	30%
CCn1c(CN2CCCCC2)nc2cc(NC(=O)COc3ccccc3C(C)(C)C)ccc21	.	4	?	.	-5%[46.1 µM]	.
C=C1C(=O)OC2CC3(C)OC3CCC(C)=CC(OC(C)=O)C12 (stereo not drawn)	.	0	?	.	?	?
COc1cc(C(=O)NCCSc2ccccc2)cc(OC)c1OC	-9%	42	-5%[46.1 µM]	10µM*	20%[46.1 µM]	-17%
CN(C)CCCNC(=S)N(CCN(C)C)Cc1cc2cc3c(cc2[nH]c1=O)OCCO3	0%	17	?	?	-4%[46.1 µM]	5%
C/C(=C\c1ccc2c(c1)OCO2)C1Nc2cccc3cccc(c23)N1	-12%	?	.	67%	.	.
Cc1ccc(-c2nc3c(c(SCC(=O)N4CCOCC4)n2)Cc2c(CO)cnc(C)c2O3)cc1	7.4µM*	-28	.	-14%	.	?
O=C(Nc1ccc(N2CCCCC2)c(S(=O)(=O)Nc2ccccc2Cl)c1)c1cccnc1	.	-29	?	.	-23%	13µM*
CC1(C)C2CC=C(/C=N/NC(=S)NCCc3ccccc3)C1C2 (stereo not drawn)	?	1	-30%[46.1 µM]	1.5µM*	.	?
Cc1ccc(C(=O)CSc2nnnn2C(C)C)c(C)c1	-8%	?	5.6µM*	52%	7.1µM*	6%
Cc1ccc(S(=O)(=O)N2CCN(C(=O)Cn3nc(C(=O)O)c4ccccc4c3=O)CC2)cc1	13%	38	.	23%	.	4%
O=C(CSc1nc(=O)n(Cc2ccncc2)c2c1CCC2)Nc1ccc(F)cc1F	.	20	.	.	23%[46.1 µM]	.
CN(C)C(CNC(=O)c1ccc2nccnc2c1)c1ccco1 (stereo not drawn)	.	14	13%[46.1 µM]	.	1%[46.1 µM]	-3%
CNCC/C=C1/c2ccccc2CSc2ccccc21	?	-34	?	?	?	10µM*
O=C(CC(=O)NC1CCCCC1)N/N=C/c1ccc(Cl)cc1	0%	-7	13%	4.7µM*	?	0%
COC(=O)c1cc(NC(=O)c2c(-c3c(Cl)cccc3Cl)noc2C)ccc1N1CCOCC1	?	19	.	?	.	-5%
O=C1OCCC1=CN1CCCCC1	.	1	.	.	.	.
COc1ccc(-c2cc(=O)oc3cc(OC(=O)C4CCCCC4)c(Cl)cc23)cc1	6%	-91*	-12%	?	4%	-3%
CC(C(=O)NC1CCCC1)N1C(=O)c2cccc3cccc1c23 (stereo not drawn)	?	-19	-12%[46.1 µM]	2.3µM*	3%[46.1 µM]	-16%
COc1ccc(-c2nc(CN3CCC(C(=O)NCc4ccc(F)cc4)CC3)c(C)o2)cc1OC	.	4	12%[46.1 µM]	.	-11%[46.1 µM]	.
COc1ccc(CCC(=O)Nc2ccc(Cl)c(S(=O)(=O)N3CCCC3)c2)cc1	9.3µM*	-103*	.	?	.	5.6µM*
O=NN(CCF)C(=O)NC1CCS(=O)(=O)CC1	.	-1	.	.	.	.
CCCS(=O)(=O)N1CCN(S(=O)(=O)c2ccccc2[N+](=O)[O-])CC1	8%	-35	-12%[46.1 µM]	?	?	-3%
CC(C)OC(=O)/C(=C\c1ccc2c(c1)c1ccccc1n2C)NC(=O)c1ccccc1	4.1µM*	55	?	23%	-25%	?
CCOC(=O)[C@@H]1[C@H]2COc3cc(OC)ccc3[C@H]2N2C(=O)N(c3ccc(C)cc3)C(=O)[C@@]12C	?	-75*	.	?	.	5%

Assay outcomes deposited in PubChem by National Center for Advancing Translational Sciences (NCATS).
